The record followed here is PubChem BioAssay AID504332 (National Center for Advancing Translational Sciences (NCATS), 2011).

The structures appear in SMILES notation. About 31,000 (8.9%) of roughly 350,000 compounds were called active. About 15% were inconclusive and are not listed. The sample as a whole holds a higher share of actives than the screen did. Values without a mark were called inactive. Calls come from the whole dose curve; as a rule, active = well fitted inhibition curve with a large enough effect; inconclusive = small, poorly fitted or top-dose-only effect; inactive = no such curve, though single readings can be large or run the other way.
% is set by controls: 0 for no effect and ±100 for the full control effect; potency is the fitted concentration of half-maximal effect.

The target in this assay is Histone-lysine N-methyltransferase EHMT2 (Homo sapiens) (UniProt Q96KQ7). Briefly: qHTS Assay for Inhibitors of Histone Lysine Methyltransferase G9a. Note: nearly all actives have a fitted effect of over 75% in size. The settings on record: G9a H3K9 monomethylation, AlphaScreen, 2 h; series mostly up to 59 µM; activity, negative = inhibition: at the top concentration. Summed up: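 Enzyme 20 nM + cpd, 15 min RT; add b-H3K9 pep 500 nM / SAM 20 uM; 2 h RT; anti-H3K9me1 Ab 0.5 ug/mL + SA donor / anti-rabbit acceptor beads 20 ug/mL each, 10 min; AlphaScreen read.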
Sequence of Histone-lysine N-methyltransferase EHMT2 (Homo sapiens) (Q96KQ7 913-1193 limits assumed): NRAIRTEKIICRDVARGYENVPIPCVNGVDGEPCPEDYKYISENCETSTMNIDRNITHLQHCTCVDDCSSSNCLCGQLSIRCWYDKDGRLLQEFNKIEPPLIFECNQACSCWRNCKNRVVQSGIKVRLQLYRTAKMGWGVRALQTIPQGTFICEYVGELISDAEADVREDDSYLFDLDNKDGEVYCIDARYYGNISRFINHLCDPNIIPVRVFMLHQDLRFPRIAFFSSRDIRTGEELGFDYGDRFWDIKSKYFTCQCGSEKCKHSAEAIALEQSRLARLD
A general note: qHTS replaces the single test concentration by a dilution series.
For the compound `C/C(=N\Nc1ncc(Cl)cc1Cl)c1ccc(S(=O)(=O)NCc2ccco2)cc1`, the “activity, negative = inhibition” value is -15.6%.

For `O=S(=O)(c1ccc(Cl)cc1)c1nc(-c2ccco2)oc1N1CCCCC1`, the “activity, negative = inhibition” value was 32.5% [at 12.7 µM].

Take `O=C(COc1cccc2c1CCNC2=O)NC1CCCCC1`: the “activity, negative = inhibition” value is 8.64% [at 0.501 µM].

Regarding `CCC(=O)N1CCc2cc(S(=O)(=O)NC(C(=O)Nc3ccc(C(C)=O)cc3)C(C)C)ccc21` (stereo not drawn), the Potency entry was “inactive”.

`CC(=O)c1ccc(NC(=O)c2nc(-c3ccc(C)cc3)n3c2CCCCC3)cc1`: the “activity, negative = inhibition” value is -32%.

As to `CC(C)(C)n1ncc2c(=O)n(Cc3c(Cl)cccc3Br)cnc21`, the “activity, negative = inhibition” value is -12.6% [at 2.33 µM].

For the compound `CC1CCN(c2oc(-c3ccccc3F)nc2C#N)CC1`, the Potency was 7.94 µM (active).

As to `COc1ccc(C(=O)Nc2ccccc2C(=O)N/N=C/c2ccccc2OC)cc1`, the “activity, negative = inhibition” value was 14.1% [at 0.501 µM].

As for `Cc1oc2cc([N+](=O)[O-])c(O)c([N+](=O)[O-])c2c1C(=O)c1ccc(Br)cc1`, the Potency was 17.8 µM (active).

`C/C(=N\NC(=O)Cc1ccc(Cl)cc1)c1ccccn1`: the activity, negative = inhibition is 32.8% [at 102 µM].

As to `CSc1ncc(C(=O)NCc2ccccc2Cl)c(C(F)(F)F)n1`, the “activity, negative = inhibition” value was -9.4%.

Turning to `O=C1C=CC(=O)N1c1ccc(N2CCCCC2)cc1`, the Potency is 0.562 µM (active).

Regarding `CC(C)(C)c1cc(CN2CCN(CCC#N)CC2)cc(C(C)(C)C)c1O`, the Potency is 17.8 µM (active).

For the compound `CCOc1ccc(NC(=O)CN(C)C(=O)Cc2sc(C)nc2-c2ccc(F)cc2)cc1OCC`, the “activity, negative = inhibition” value was -29.9%.

Consider `Cc1cccc(NC(=O)CSc2nc3c(oc4ccccc43)c(=O)n2-c2ccc(F)cc2)c1`, for which the “activity, negative = inhibition” value was 4.81%.

Consider `COc1ccc(OC)c(CCNC(=O)c2nn(C)c3c2CS(=O)(=O)c2ccccc2-3)c1`, for which the “activity, negative = inhibition” value was -15.2% [at 102 µM].

Take `O=C(COc1ccc(Cl)cc1)Nc1ccccc1OCc1cc(=O)n2ccccc2n1`: the “activity, negative = inhibition” value is 7.45%.

For `COc1ccc(C(=O)OCC(=O)Nc2ccc3[nH]c(=O)[nH]c3c2)c(OC)c1OC`, the “activity, negative = inhibition” value is 4.23% [at 0.501 µM].

In the case of `O=C1CCN(C(=O)Nc2ccccc2)N1`, the Potency was 7.94 µM (active).

`COc1cccc(NC(=O)CN2CCN(CC(=O)Nc3ccccc3Cl)CC2)c1`: the Potency was 35.5 µM (active).

As to `O=C(c1ccc(Cn2cc([N+](=O)[O-])cn2)o1)N1CCCC1`, the “activity, negative = inhibition” value is 14.9% [at 102 µM].

For `Cc1ccc(S(=O)(=O)CCC(=O)OCC(=O)N(C)C2CCS(=O)(=O)C2)cc1` (stereo not drawn), the “activity, negative = inhibition” value was 0.624% [at 102 µM].

On to `CC(=O)NC1(c2cccc(F)c2)CCN(CC(=O)NC(C)C)CC1`, for which the “activity, negative = inhibition” value was -5.2% [at 12.7 µM].

On to `O=C(CSCc1cnn(-c2ccccc2)c1-n1cccc1)NCc1ccc(Cl)cc1`, for which the “activity, negative = inhibition” value was -27.5%.

Regarding `CSCCC(NC(=O)c1ccccc1)C(=O)N1CCCCCCC1` (stereo not drawn), the activity, negative = inhibition was 35.6% [at 12.7 µM].

For `CNC(=O)c1c(NC(NC(=O)c2ccco2)C(=O)c2ccc(Cl)cc2)sc2c1CCCC2` (stereo not drawn), the Potency is 11.2 µM (active).

Take `COc1cccc(CNc2nccn(-c3ccc(OC)c(OC)c3)c2=O)c1`: the “activity, negative = inhibition” value is 6.99%.

Take `O=C(Nc1ccccc1)O/N=C1\CCCCC1c1ccc([N+](=O)[O-])cc1[N+](=O)[O-]` (stereo not drawn): the “activity, negative = inhibition” value was 8.25% [at 102 µM].

Consider `O=C(NCC1CCCO1)c1cc2c(s1)CCCC2` (stereo not drawn), for which the activity, negative = inhibition was 29.8% [at 12.7 µM].

As for `CCNC(=O)N1CCCC(C(=O)c2ccc(-c3ccccc3)cc2)C1` (stereo not drawn), the “activity, negative = inhibition” value was 51.8% [at 102 µM].

`Cc1ccccc1-c1nc(C#N)c(NCc2ccco2)o1`: the Potency is 39.8 µM (active).

Consider `O=[N+]([O-])c1ccc(O)c(/C=N/Nc2ccccc2[N+](=O)[O-])c1`, for which the Potency was 20 µM (active).

Turning to `C(=C\c1ccccc1)/CSc1nnc(-c2cccnc2)n1Cc1ccco1`, the Potency is 50.1 µM (active).

As to `COc1ccc2nc(Nc3nc(-c4ccncc4)cs3)sc2c1`, the activity, negative = inhibition is 4.27% [at 102 µM].

In the case of `CC(=O)Nc1nc2ccccc2n1Cc1ccc(C)cc1`, the “activity, negative = inhibition” value was 1.65% [at 102 µM].

With `CCOc1ccc(CN2CCN(Cc3ccc4cc(F)ccc4n3)CC2CCO)cc1` (stereo not drawn), the “activity, negative = inhibition” value is 1.12% [at 102 µM].

As for `Cc1c(C)c2ccc(OCC(=O)N3CCC(C(=O)O)CC3)c(C)c2oc1=O`, the “activity, negative = inhibition” value was -7.73% [at 102 µM].

Consider `CC[C@@]12C(=O)N(c3ccccc3)C(=O)N1[C@H](c1ccc(Br)cc1)[C@@H]1C(=O)N(C(C)(C)C)C(=O)[C@@H]12`, for which the “activity, negative = inhibition” value is 53.8% [at 2.33 µM].

Consider `COc1ccc(NC(=O)CSC2=Nc3ccccc3C3=NC(CC(=O)NCc4ccccc4OC)C(=O)N23)cc1Cl` (stereo not drawn), for which the “activity, negative = inhibition” value is -1.6%.

`CCC(C)Nc1oc(-c2ccc(COc3ccc(Cl)cc3)o2)nc1C#N` (stereo not drawn): the “activity, negative = inhibition” value was -37.3%.

As for `CCn1c2c(c(=O)n3ncc(C(=O)N4CCN(c5ccccc5)CC4)c13)CN(Cc1ccc(OC)cc1)CC2`, the “activity, negative = inhibition” value was -14%.

With `Cc1ccc(CN2CCCn3nc(C(=O)NCc4ccccc4Cl)cc3C2=O)cc1`, the “activity, negative = inhibition” value was -28.4%.

On to `CCN(/N=C/c1ccc(N(C)C)cc1)c1nc2ccccc2[nH]1`, for which the Potency was 2.82 µM (active).

Regarding `Cc1ccc(Cl)cc1-n1ncc2c(N3CCC(C(N)=O)CC3)ncnc21`, the “activity, negative = inhibition” value was 2.61%.

As for `COC(=O)c1ccccc1OCC(=O)N1CCN(c2ccc(Cl)cc2)CC1`, the activity, negative = inhibition was 3.66% [at 12.7 µM].

Turning to `COc1ccccc1CCNC(=O)c1cccn1-c1nnc(N2CCCCC2)s1`, the “activity, negative = inhibition” value was -7.53%.

As to `CCOC(=O)Cc1ccc(NC(=O)Nc2c[nH]c(=O)[nH]c2=O)cc1`, the “activity, negative = inhibition” value is -37.2%.

For `CCc1ccc(OC(C)C(=O)Nc2ccc(S(=O)(=O)Nc3cc(C)on3)cc2)cc1` (stereo not drawn), the activity, negative = inhibition is -9.68% [at 102 µM].
